Compound activity from PubChem.
SW480 rerep – induces DNA re-replication in SW480 colon adenocarcinoma cells; 340,000 tested, 1.8% active; AID 624297; Potency, µM (top dose mostly 46.1 µM), for the others: top-dose re-replication activation, most hits filed as activators; SW480 DNA re-replication, Hoechst DNA content imaging, 48 h; also: % of control where 0% means no effect; nearly all actives have a fitted effect of over 55% in size
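First, 250 cells per well were seeded. Next, compound or vehicle (23 nL) was pinned in, plates sat 48 hr at 37 C. Finally Hoechst was added for 40 min before fluorescence scanning.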
ELG1 repair inh – inhibitors of ELG1-dependent DNA repair in HEK293T cells; HEK293T ELG1-luciferase reporter, luminescence, 16 h; DNA damage induced by 5-fluorouridine; Potency, µM (series often up to 46.1 µM), for inactives: at the top dose activity change, negative = inhibition, usual class: inhibitors; 330,000 tested, 2.3% active; also: % is scaled to controls: 0 for no effect and ±100 for the full control effect; nearly all actives have a fitted effect of over 55% in size
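Overnight (16 hr) co-exposure of 2,000 cells/well to 5-fluorouridine and compound at 37 °C preceded detection. Luciferase was quantified via ONE-Glo luminescence; loss of signal denotes inhibition.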
KB-3-1 tox – KB-3-1 parental cell cytotoxicity | AID 1347075 | 400,000 tested, 1.4% active | Potency, µM (titrated, usually from 46.1 µM), usual class: cytotoxic | KB-3-1 viability, CellTiter-Glo ATP luminescence, 72 h; also: % is scaled to controls: 0 for no effect and ±100 for the full control effect; nearly all actives have a fitted effect of over 60% in size
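Here the drug-naive KB-3-1 line serves as comparator for MDR sub-line selectivity; cells received compound titrations, 72 h at 37 °C, then CellTiter-Glo readout.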
KB-V1 MDR tox – KB-V1 MDR subline cytotoxicity | Potency, µM (series often up to 46.1 µM), most hits filed as cytotoxic | AID 1347076 | KB-V1 MDR cells viability, CellTiter-Glo, 72 h | 400,000 tested, 3.4% active; also: % is scaled to controls: 0 for no effect and ±100 for the full control effect; nearly all actives have a fitted effect of over 60% in size
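Luminescent ATP read-out (CellTiter-Glo, 10 min) measures survival of drug-selected KB-V1 MDR cells after 72 h, 37 degrees C compound exposure. Medium: phenol-red-free DMEM, 10% FBS. Values from fitted concentration-response curves.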
MCF10A rerep – inducers of DNA re-replication in MCF 10A breast cells; MCF 10A DNA re-replication, Hoechst nuclear intensity, 48 h; Potency, µM (series often up to 46.1 µM), for inactives: at the highest dose activity, positive = re-replication, actives largely listed as activators; 350,000 tested, 2.9% active; AID 624296; also: % of control where 0% means no effect; nearly all actives have a fitted effect of over 50% in size
Numbers without * were called inactive; i = inactive; ? = inconclusive; nt = no result given; ! = a repeat was not active. Most compounds without a hit are left out; they make up all but 8.2% or so of the library. Calls follow the shape of the dose curve; as a rule, active = well fitted curve in the direction sought with a large enough effect; inconclusive = small, poorly fitted or top-dose-only effect, or another doubt; inactive = no such curve, though single readings can be large; an effect the other way counts as inactive or inconclusive. Potency is read from the fitted curve at half-maximal effect.

SMILES	SW480 rerep	ELG1 repair inh	KB-3-1 tox	KB-V1 MDR tox	MCF10A rerep
Cc1ccccc1Cn1c(CN2CCc3ccccc3C2)nc2c1c(=O)n(C)c(=O)n2C	1.7%	13µM*	i	23.1µM*	14.7%
Cc1c(N/C(=N/S(=O)(=O)c2ccccc2)c2ccc(Cl)cc2)c(=O)n(-c2ccccc2)n1C	-137.9%	4.3%	i	23.1µM*	-6.2%
COc1ccc(-c2c(-c3ccsc3)oc3ccc(N4CCOCC4)cc23)cn1	3.7%	nt	i	i	18.4µM*
COc1ccc(NC(=O)c2cc(S(=O)(=O)N3CCOCC3)ccc2N2CCOCC2)cc1	13.8%	0.1%	nt	nt	10.1%
Cn1c(NCc2ccccc2)nc2cc(-c3ccccc3)sc2c1=O	nt	nt	i	i	nt
O=C(Cn1ncc2c(Cl)cccc21)NCc1cccc(Cl)c1	nt	nt	i	i	nt
CCOC(=O)c1sc(NC(=O)CN(CC(C)C)CC(C)C)c(C(=O)OCC)c1C	2.7%	-8.2%	?	20.6µM*	?
O=C(NCc1cccnc1)/C(=C/c1ccc(Cl)cc1)NC(=O)c1ccccc1	-3.7%	15.0%	i	i	4.2%
COc1ccc(/C=C2\Sc3ccc(C(=O)N4CCCC4)cc3N(C)C2=O)cc1OC	3.98µM*	?	i	i	11.6%
CC1=NN(c2nc3ccccc3[nH]2)C(=O)/C1=C/N(C)C	3.3%	22.2%	5.8µM*	?	1.9%
CCCCCNC(=O)c1nc(-c2c(F)cccc2F)oc1-c1ccccc1	nt	nt	i	i	nt
CCC1=Nc2cc(C(=O)NCCN3CCOCC3)ccc2Sc2ccc(C)cc21	?	0.7%	i	i	-1.8%
COc1ccc2c(c1)NC(c1ccc(Cl)cc1)=NC(c1cccs1)=N2	nt	nt	i	i	nt
COc1cccc(CN(C)CCCn2cnc3c(SC)ncnc32)c1	nt	nt	?	i	nt
CCCn1nc(C(=O)NC2CCCCCC2)c2ccccc2c1=O	-0.2%	-24.0%	i	5.8µM*	7.9%
CN(C(=O)COC(=O)c1nc(Cl)c(Cl)c(Cl)c1Cl)C1CCS(=O)(=O)C1 (centres undefined)	?	?	?	?	3.66µM*
COc1ccc(-c2cn3cc(C)ccc3n2)cc1OC	-5.6%	?	i	6.51µM*	0.2%
COc1ccc(N(C)S(=O)(=O)c2cccc(C(=O)Nc3cccc(C(=O)NC4CC4)c3)c2)cc1	-2.3%	20.6µM*	?	i	?
COc1ccc(NS(=O)(=O)c2cc(NC(=O)c3ccc(=O)[nH]c3)ccc2C)cc1	4.6%	?	i	?	11.3%
COc1cccc(CNc2nc3cc(-c4ccc(F)cc4)sc3c(=O)n2C)c1OC	nt	nt	i	i	nt
CN(CC(=O)Nc1ccc(N2CCOCC2)cc1)C(=O)CSc1ccc(F)cc1	25.1%	0.0%	i	i	6.2%
O=[N+]([O-])c1ccc(N2CCCC2)nc1N1CCCC1	?	-1.5%	i	?	-19.7%
O=C1N(Cc2cccc(C(F)(F)F)c2)c2ccccc2S(=O)(=O)N1c1cccc(Cl)c1	nt	nt	i	?	nt
CCCCCCN1C[C@@H](O)[C@H](n2cc(COC(=O)c3ccccc3)nn2)C[C@@H]1c1ccc(C)cc1	nt	nt	i	i	nt
Cc1ccc(CNC(=O)C2CCC(=O)N(Cc3cccc(F)c3)C2)s1 (centres undefined)	nt	nt	i	i	nt
SMILES	SW480 rerep	ELG1 repair inh	KB-3-1 tox	KB-V1 MDR tox	MCF10A rerep
Cc1ccc(S(=O)(=O)CCC(=O)NC2CCCC2)cc1	20.6µM*	-8.6%	i	i	1.2%
CCN(CC)CCNc1nc2c(c(=O)[nH]c(=O)n2C)n1CC(O)COc1ccc(Cl)cc1Cl (centres undefined)	-10.6%	1.2%	i	i	-8.4%
NNC(=S)Nc1ccc(S(=O)(=O)N2CCOCC2)cc1	3.1%	0.7%	i	?	-0.2%
O=C(C[n+]1cc(-c2ccccc2)n2c1CCC2)N1c2ccccc2Sc2ccccc21	3.9%	2.7%	6.51µM*	i	?
Cc1cccc(/C=C/c2nc3ccccc3c(=O)[nH]2)c1	5.17µM*	?	?	?	8.2µM*
COc1ccc(N2CCN(CC(=O)Nc3ccccc3C(=O)NCc3ccccc3)CC2)cc1	-17.3%	7.08µM*	i	i	20.8%
CSc1nc(-c2ccc(C)cc2)nc(C(Cl)Cl)n1	18.4%	?	7.31µM*	18.4µM*	?
Cc1cccc(NC(=O)c2nc[nH]c2C(=O)N[C@@H](C)CO)c1	nt	nt	i	i	nt
O=C(CSc1nc2ccccc2[nH]1)N1CCOCC1	nt	nt	i	?	nt
Cc1ccc(C2=NN(Cc3nnc(-c4ccccc4)o3)C(=O)SC2)cc1	-0.5%	?	i	13µM*	?
CCOC(=O)c1c(NC(=S)N2CCOCC2)sc2c1CCN(C(=O)OCC)C2	?	23.1µM*	i	?	?
Cc1nn(CCC(=O)NNC(=S)NCC(C)C)c(C)c1Br	3.66µM*	-6.5%	i	i	-3.8%
COc1cc(/C=C/c2cc[n+](C)c3ccccc23)cc(OC)c1OC	nt	nt	?	i	nt
O=C(Cc1ccccc1)Nc1nccs1	-6.0%	0.5%	i	i	-0.7%
C[C@@H]1CCCCO[C@H](CN(C)S(=O)(=O)c2ccc(F)cc2)[C@@H](C)CN([C@H](C)CO)C(=O)c2cc(NC(=O)Nc3ccc(C(F)(F)F)cc3)ccc2O1	nt	nt	i	i	nt
CN(C)c1ccc(C2C=C(c3ccc(Cl)cc3OC(F)F)Nc3ncnn32)cc1 (centres undefined)	23.1µM*	?	i	11.6µM*	4.11µM*
COCc1cccc(-c2csc(C(C)(O)c3ccc(OC)cc3)n2)c1 (centres undefined)	nt	nt	i	i	nt
COc1cccc(-c2cn3ncsc3n2)c1	nt	nt	i	i	nt
O=C(Nc1nc2ccc(C(=O)N3CCCCC3)cc2s1)C1CCCCC1	6.51µM*	?	5.8µM*	3.66µM*	4.11µM*
NCCCCc1ccc2ccc3cccc4ccc1c2c34	27.4%	1.2%	i	i	?
Cc1ccc(C)c(C(=O)Nc2cc(C)nn2-c2nc(C)cc(C)n2)c1	8.1%	?	20.6µM*	?	?
N#CCSc1ccc2nc(-c3ccccc3)cn2n1	-5.6%	?	i	i	-0.3%
Cc1ccc(C(C)C)c(OC(C)C(=O)NCC2(N(C)C)CCCCC2)c1 (centres undefined)	nt	nt	i	?	nt
